A selection: hits, their analogues and other compounds. The true share with any hit is near 15%.
ALOX12 inh: blocks human arachidonate 12S-lipoxygenase. P18054. purified 12hLO, xylenol orange hydroperoxide absorbance. Potency, µM (doses to about 108 µM), usual class: inhibitors. 580,000 compounds, 1.1% hits. AID 1671190
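Purified human 12hLO at 150 nM in 25 mM Hepes, 0.01% Triton X-100, pH 7.0, preincubated 15 min at room temperature with compound. Reaction started with 40 uM arachidonic acid, 30 min at room temperature. Hydroperoxide measured by Fe-xylenol orange, 573/405 nm absorbance ratio.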
TDP1 cell noCPT: qHTS for Inhibitors of human tyrosyl-DNA phosphodiesterase 1 (TDP1): qHTS in cells in absence of CPT; DT40 Tdp1-/- hTDP1 cells, no CPT, ATP luminescence, 48 h; Potency, µM (highest dose often 46.2 µM), usual class: inhibitors; 420,000 compounds, 15% hits; AID 686978, 2013; also: nearly all actives have a fitted effect of over 55% in size
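Stably hTDP1-transfected Tdp1-null chicken DT40 cells were treated with library compounds minus camptothecin and grown for at least 48 hr at 37 °C, after which cellular ATP was quantified by luminescence.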
TDP1 cell CPT: growth inhibition of DT40 Tdp1-/-;hTDP1 cells with camptothecin (screen for TDP1 inhibitors) | 420,000 compounds, 12% hits | Potency, µM (highest dose often 46.2 µM), most hits filed as inhibitors | chicken DT40 Tdp1-/-;hTDP1 cells + 20 nM CPT, ATP luminescence, 48 h; also: nearly all actives have a fitted effect of over 55% in size
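Cell growth measured by CellTiter-Glo luminescence after a minimum 48 h, 37 C compound exposure with 20 nM CPT in Tdp1-knockout DT40 cells stably expressing hTDP1, seeded 400/well; qHTS titration format.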
RORg inh: ROR gamma (mouse) transcription inhibition; 310,000 compounds, 5.4% hits; P51450; Potency, µM (highest dose often 53.6 µM), usual class: inhibitors; AID 2551; Drosophila S2 Gal4-RORgamma UAS-luciferase reporter, 20 h; also: nearly all actives have a fitted effect of over 60% in size
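Read-out: Photinus luciferase luminescence; inhibitors lower reporter signal. Insect Schneider cells with Gal4-ROR gamma fusion under metallothionein promoter, UAS reporter; 700 uM final copper sulfate induction, 20 hr, ambient temperature.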
VP16 counter: Gal4-VP16 reporter inhibition counter-screen. Drosophila S2 Gal4-VP16 UAS-luciferase, luminescence, 20 h. Potency, µM (top dose mostly 53.6 µM), usual class: inhibitors. 310,000 compounds, 3.5% hits;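 also: Gal4-VP16 expression switched on by copper sulfate through the metallothionein promoter; nearly all actives have a fitted effect of over 50% in size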
ELG1 repair inh: inhibitors of ELG1-dependent DNA repair in HEK293T cells; HEK293T ELG1-luciferase reporter, luminescence, 16 h; DNA damage induced by 5-fluorouridine; Potency, µM (doses to about 46.1 µM), most hits filed as inhibitors; AID 504467; 330,000 compounds, 2.3% hits; also: nearly all actives have a fitted effect of over 55% in size
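DMSO vehicle served as the neutral condition. Each well held 2,000 cells given 5-fluorouridine plus compound; after 16 hr at 37 °C/5% CO2, ONE-Glo was added and luciferase measured 30 min later.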
Numbers stand for hits; 0 = inactive; ? = inconclusive; - = not tested or not shown; [ ] = another dose, or the depositor's remark. Calls follow the shape of the dose curve; as a rule, active = well fitted curve in the direction sought with a large enough effect; inconclusive = small, poorly fitted or top-dose-only effect, or another doubt; inactive = no such curve, though single readings can be large; an effect the other way counts as inactive or inconclusive.

SMILES	ALOX12 inh	TDP1 cell noCPT	TDP1 cell CPT	RORg inh	VP16 counter	ELG1 repair inh
Cc1nnc(NC(=O)CSc2nc3ccccc3o2)s1	0	?	0	0	0	?
Cc1ccccc1SCC(=O)N1CCN(c2ccc(C(F)(F)F)cn2)CC1	?	23µM	?	?	?	?
COc1ccc(C2/C=C\CN(Cc3ccccc3)CC(=O)N2Cc2ccc(F)cc2)cc1 (configuration not stated)	-	-	-	?	0	-
C/C(=N\Nc1ccc(C)c(Cl)c1)c1ccncc1	45µM	?	0	0	?	?
COCC(=O)N1CCC(Oc2nccnc2N2CCc3ccccc32)C1 (configuration not stated)	0	-	-	-	-	-
COc1cc(NC(=S)NC(=O)CCc2ccccc2)cc(OC)c1	?	?	?	0.56µM	7.1µM	?
Cc1[nH]c2ccccc2c1/C=C/c1nc2ccccc2c(=O)n1-c1ccc([N+](=O)[O-])cc1	0	2.06µM	?	0	0	?
CCC(C)NC(=O)C1(NC(=O)Nc2ccccc2)CCCCC1 (configuration not stated)	0	18.4µM	16.4µM	0	0	0
O=C(NCc1ccccn1)c1cn(-c2ccccc2)nc1-c1ccc(Cl)cc1	0	25.9µM	?	0	0	0
Cc1ccc(C(=O)Nc2ccccc2-c2ccccc2)cc1S(=O)(=O)Nc1cccc(C)c1C	0	21µM	?	0	0	?
O=C(CCS(=O)(=O)c1ccccc1)Nc1ccccn1	0	0	0	0	0	0

Screens: PubChem BioAssay, National Center for Advancing Translational Sciences (NCATS)
